Laboratory results reported in the supplement of paper PMC9262897, “Low-cost anti-mycobacterial drug discovery using engineered E. coli” (Nature Communications, 2022).
Structures can show the parent of a compound that is named as a salt. ± gives the standard deviation of the averaged measurements.

Each compound was assayed on E. coli TESEC Alr+ wild-type control (assay: growth (OD600 after 10 h); higher = more growth (less inhibition)). Settings: compound 0.1 mM; raw OD600 reference: median of DMSO wells 0.241, cell-free background 0.041.
Description: (§1)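 TESEC Mtb Alr E. coli, or the Alr+ wild-type control, in 384-well plates with Prestwick library compounds at 0.1 mM and 1% DMSO, across arabinose induction levels of 1E3 to 1E7 nM. Growth is read as OD600 after 10 h at 37 °C in triplicate biological replicates.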

SMILES | growth
CN(C)CC/C=C1/c2ccccc2COc2ccc(CC(=O)O)cc21 [Olopatadine hydrochloride] | 0.2304 ± 0.0017
C[C@]12CCC(=O)C=C1C=C[C@@H]1[C@@H]2CC[C@@]2(C)[C@H]1CC[C@@]21CCC(=O)O1 [Canrenone] | 0.129 ± 0.0013
CCC(C)n1ncn(-c2ccc(N3CCN(c4ccc(OCC5COC(Cn6cncn6)(c6ccc(Cl)cc6Cl)O5)cc4)CC3)cc2)c1=O (stereo unspecified) [Itraconazole] | 0.25 ± 0.006
CCCOc1ccc(C(=O)OCCN(CC)CC)cc1N [Proparacaine hydrochloride] | 0.228 ± 0.0033
COc1ccc([C@@H]2Sc3ccccc3N(CCN(C)C)C(=O)[C@@H]2OC(C)=O)cc1 [Diltiazem hydrochloride] | 0.184 ± 0.0078
CCc1cccc2c3c([nH]c12)C(CC)(CC(=O)O)OCC3 (stereo unspecified) [Etodolac] | 0.24 ± 0.0076
N=C(N)NC(=O)c1nc(Cl)c(N)nc1N [Amiloride hydrochloride dihydrate] | 0.236 ± 0.012
N=C(N)c1ccc(OCCCCCOc2ccc(C(=N)N)cc2)cc1 [Pentamidine isethionate] | 0.0725 ± 0.0026
COc1ccccc1O [Guaiacol] | 0.255 ± 0.0046
CN(C)CCOC1=Cc2ccccc2Sc2ccc(Cl)cc21 [Zotepine] | 0.179 ± 0.011
CC(=O)N[C@@H](CS)C(=O)O [Acetylcysteine] | 0.2422 ± 0.0011

These compounds were tested on E. coli TESEC Mtb Alr in the same assay as above. Settings: arabinose 1000 nM; compound 0.1 mM; raw OD600 reference: median of DMSO wells 0.294, cell-free background 0.041.
Description: as §1

SMILES | growth
Cc1onc(-c2c(F)cccc2Cl)c1C(=O)N[C@@H]1C(=O)N2[C@@H]1SC(C)(C)[C@@H]2C(=O)O [Flucloxacillin sodium] | 0.2863 ± 0.0017
CN(C/C=C/c1ccccc1)Cc1cccc2ccccc12 [Naftifine hydrochloride] | 0.0444 ± 0.001
COc1ccccc1Oc1c(NS(=O)(=O)c2ccc(C(C)(C)C)cc2)nc(-c2ncccn2)nc1OCCO [Bosentan] | 0.253 ± 0.0068
O=C(O)CCC(=O)Nc1ccc(S(=O)(=O)Nc2nccs2)cc1 [Succinylsulfathiazole] | 0.328 ± 0.017
NC(=O)OCC(O)COc1ccc(Cl)cc1 (stereo unspecified) [Chlorphensin carbamate] | 0.287 ± 0.016
C(=C\c1ccccc1)/CN1CCN(C(c2ccccc2)c2ccccc2)CC1 [Cinnarizine] | 0.246 ± 0.015
Cc1ccccc1OCC(O)CO (stereo unspecified) [Mephenesin] | 0.286 ± 0.0091
O=C(O)CN(CCN(CC(=O)O)CC(=O)O)CCN(CC(=O)O)CC(=O)O [Pentetic acid] | 0.0429 ± 0.00085
CC(=O)OCC(=O)[C@@]1(OC(C)=O)[C@@H](C)C[C@H]2[C@@H]3C[C@H](F)C4=CC(=O)C=C[C@]4(C)[C@@]3(F)[C@@H](O)C[C@@]21C [Diflorasone Diacetate] | 0.178 ± 0.0085
O=C1C(CC[S+]([O-])c2ccccc2)C(=O)N(c2ccccc2)N1c1ccccc1 (stereo unspecified) [Sulfinpyrazone] | 0.244 ± 0.0079
O=C(CCNNC(=O)c1ccncc1)NCc1ccccc1 [Nialamide] | 0.28 ± 0.01
C[N+]1(C)CCC(=C(c2ccccc2)c2ccccc2)CC1 [Diphemanil methylsulfate] | 0.289 ± 0.01
Cc1ccc(C)c(OCCCC(C)(C)C(=O)O)c1 [Gemfibrozil] | 0.258 ± 0.0058
O=C1CCc2cc(OCCCCc3nnnn3C3CCCCC3)ccc2N1 [Cilostazol] | 0.194 ± 0.027
COc1cc(C(=O)NCc2ccc(OCCN(C)C)cc2)cc(OC)c1OC [Trimethobenzamide hydrochloride] | 0.295 ± 0.0097
Cc1nnc(SCC2=C(C(=O)O)N3C(=O)[C@@H](NC(=O)Cn4cnnn4)[C@H]3SC2)s1 [Cefazolin sodium salt] | 0.3162 ± 0.0031
N#Cc1ccc(C(c2ccc(C#N)cc2)n2cncn2)cc1 [Letrozole] | 0.308 ± 0.006
CCOc1nc2cccc(C(=O)O)c2n1Cc1ccc(-c2ccccc2-c2nnn[nH]2)cc1 [Candesartan] | 0.297 ± 0.0053
CC(CNC1CCCCC1)OC(=O)c1ccccc1 (stereo unspecified) [Hexylcaine hydrochloride] | 0.303 ± 0.0092
C#C[C@]1(O)CC[C@H]2[C@@H]3CCC4=Cc5oncc5C[C@]4(C)[C@H]3CC[C@@]21C [Danazol] | 0.168 ± 0.026

SMILES | growth
CC1CC(OC(=O)c2ccccc2O)CC(C)(C)C1 (stereo unspecified) [Homosalate] | 0.3 ± 0.005
CCOc1ccc2c(c1)C(C)=CC(C)(C)N2 [Ethoxyquin] | 0.283 ± 0.015
CN(C)CCN(Cc1ccc(Cl)cc1)c1ccccn1 [Chloropyramine hydrochloride] | 0.245 ± 0.0086
COc1ccc([C@@H]2CC(=O)c3c(O)cc(O[C@@H]4O[C@H](CO[C@@H]5O[C@@H](C)[C@H](O)[C@@H](O)[C@H]5O)[C@@H](O)[C@H](O)[C@H]4O)cc3O2)cc1O [Hesperidin] | 0.289 ± 0.016
CO[C@H]1C[C@H](O[C@H]2[C@H](C)[C@@H](O[C@@H]3O[C@H](C)C[C@H](N(C)C)[C@H]3OC(C)=O)[C@@H](C)C[C@@]3(CO3)C(=O)[C@H](C)[C@@H](OC(C)=O)[C@@H](C)[C@@H](C)OC(=O)[C@@H]2C)O[C@@H](C)[C@@H]1OC(C)=O [Troleandomycin] | 0.0647 ± 0.0085
CCCCCN(CCCCC)C(=O)C(CCC(=O)O)NC(=O)c1ccc(Cl)c(Cl)c1 (stereo unspecified) [Lorglumide sodium salt] | 0.158 ± 0.01
CC(Oc1ccccc1)C(=O)N[C@@H]1C(=O)N2[C@@H]1SC(C)(C)[C@@H]2C(=O)O (stereo partly specified) [Phenethicillin potassium salt] | 0.311 ± 0.019
C#C[C@]1(O)CC[C@H]2[C@@H]3CCC4=CC(=O)CC[C@@H]4[C@H]3CC[C@@]21C [Norethindrone] | 0.221 ± 0.017
CC[C@H](C)[C@H](N)C1=N[C@H](C(=O)N[C@@H](CC(C)C)C(=O)N[C@H](CCC(=O)O)C(=O)N[C@H](C(=O)N[C@H]2CCCCNC(=O)[C@H](CC(N)=O)NC(=O)[C@@H](CC(=O)O)NC(=O)[C@H](Cc3cnc[nH]3)NC(=O)[C@@H](Cc3ccccc3)NC(=O)[C@H]([C@@H](C)CC)NC(=O)[C@@H](CCCN)NC2=O)[C@@H](C)CC)CS1 [Bacitracin] | 0.324 ± 0.0095
CN(C)CC/C=C1/c2ccccc2COc2ccc(CC(=O)O)cc21 [Olopatadine hydrochloride] | 0.281 ± 0.0096
C[C@]12CCC(=O)C=C1C=C[C@@H]1[C@@H]2CC[C@@]2(C)[C@H]1CC[C@@]21CCC(=O)O1 [Canrenone] | 0.139 ± 0.0075
CCC(C)n1ncn(-c2ccc(N3CCN(c4ccc(OCC5COC(Cn6cncn6)(c6ccc(Cl)cc6Cl)O5)cc4)CC3)cc2)c1=O (stereo unspecified) [Itraconazole] | 0.321 ± 0.01
CCCOc1ccc(C(=O)OCCN(CC)CC)cc1N [Proparacaine hydrochloride] | 0.308 ± 0.017
COc1ccc([C@@H]2Sc3ccccc3N(CCN(C)C)C(=O)[C@@H]2OC(C)=O)cc1 [Diltiazem hydrochloride] | 0.239 ± 0.01
CCc1cccc2c3c([nH]c12)C(CC)(CC(=O)O)OCC3 (stereo unspecified) [Etodolac] | 0.272 ± 0.0061
N=C(N)NC(=O)c1nc(Cl)c(N)nc1N [Amiloride hydrochloride dihydrate] | 0.291 ± 0.021
N=C(N)c1ccc(OCCCCCOc2ccc(C(=N)N)cc2)cc1 [Pentamidine isethionate] | 0.0837 ± 0.0024
COc1ccccc1O [Guaiacol] | 0.314 ± 0.0073
CN(C)CCOC1=Cc2ccccc2Sc2ccc(Cl)cc21 [Zotepine] | 0.186 ± 0.0076
CC(=O)N[C@@H](CS)C(=O)O [Acetylcysteine] | 0.298 ± 0.0096
